# Data reported in PubChem BioAssay (Tox21).
# “And” between values parts separate entries of the source, which are not always exact repeats. Identical values can stand only once. Inconclusive results are not listed. Entries that show only a call come without a potency. Where a structure was tested more than once in an assay, its records may differ in their call. The source made the active and inactive calls. Calls come from the whole dose curve; as a rule, active = well fitted inhibition curve with a large enough effect in the repeat runs; inconclusive = weak or mixed curves; inactive = flat fitted curve, though single readings scatter.
# Biological target: Luciferin 4-monooxygenase (Photinus pyralis) (UniProt P08659)
# Sequence (P08659 whole entry, looked up): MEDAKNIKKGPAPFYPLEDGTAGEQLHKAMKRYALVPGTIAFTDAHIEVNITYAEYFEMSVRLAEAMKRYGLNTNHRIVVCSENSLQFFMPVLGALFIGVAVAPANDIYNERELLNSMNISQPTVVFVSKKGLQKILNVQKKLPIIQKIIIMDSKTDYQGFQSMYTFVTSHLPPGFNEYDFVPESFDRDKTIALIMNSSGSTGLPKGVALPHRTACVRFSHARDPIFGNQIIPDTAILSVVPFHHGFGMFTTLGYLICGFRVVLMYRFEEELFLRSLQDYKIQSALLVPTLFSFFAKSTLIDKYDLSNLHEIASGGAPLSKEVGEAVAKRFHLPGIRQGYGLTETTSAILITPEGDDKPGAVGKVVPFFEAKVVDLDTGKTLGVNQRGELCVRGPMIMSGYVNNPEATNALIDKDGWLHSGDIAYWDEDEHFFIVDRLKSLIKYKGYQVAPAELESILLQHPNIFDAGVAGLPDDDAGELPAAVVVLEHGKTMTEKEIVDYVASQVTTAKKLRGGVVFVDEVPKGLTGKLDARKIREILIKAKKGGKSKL
# Experiment: qHTS assay to identify small molecule inhibitors of firefly luciferase (AID 1224835); note: nearly all actives have a fitted effect of over 25% in size
# Details: purified P. pyralis luciferase, luminescence inhibition; series mostly up to 115 µM
# Text: U.S. Tox21 Program National Center for Advancing Translational Sciences [NCATS] NIH Chemical Genomics Center [NCGC] U.S. Environmental Protection Agency [EPA] National Institutes of Environmental Health Sciences [NIEHS] National Toxicology Program [NTP] U.S. Food and Drug Administration [FDA] Tox21 Assay Overview: Firefly (Photinus pyralis) luciferase is one of the most commonly used transcriptional reporters. Firefly luciferase reporter-gene assays are generally considered one of the most sensitive assay types (Wood, 1995; Wood, 1998). However, it was initially observed, in 1991, by Thompson et al., that compounds that resemble the substrates of firefly luciferase (FLuc) can act as competitive inhibitors of the enzyme, and that these compounds, upon interaction with luciferase in the cell, can actually stabilize the protein and increase its half-life. Previous profiling work by other groups to determine the prevalence of compounds that affect FLuc enzymatic activity (PubChem AID 411) identified that ~3% of the MLSMR library (then at ~72K) inhibited FLuc. […] Thus the Tox21 10K library is profiled for activity against FLuc using a biochemical assay of purified FLuc and KM concentrations of FLuc substrates (D-luciferin and ATP).
# These assay plates were then treated with 23nL of compound or DMSO using a Kalypsys pin tool, which allows for delivery of a 6-point interplate titration of each compound to the assay plate (quantitative HTS.) 1 uL of firefly luciferase mix (containing 50 mM Tris acetate, pH 7.6, 0.04 uM P. pyralis luciferase, 0.01% Tween, 0.05% BSA and dH2O) was then delivered by FRD to each well. Luciferase activity was then measured using a ViewLux CCD imager.
row,Structure (SMILES),Potency
1,CCCCN(CCCC)SN(C)C(=O)Oc1cccc2c1OC(C)(C)C2,inactive
2,CCOP(=S)(OCC)SCCSCC,inactive
3,C#CC(C)(C)NC(=O)c1cc(Cl)cc(Cl)c1,inactive
4,O=NN1CCCCCCC1,inactive
5,CN(C)CCO,inactive
6,Nc1ccccc1C(=O)O,inactive
7,CCCCN(CC)C(=O)SCCC,inactive
8,CC(C#N)CCC#N (stereo not given),inactive
9,Cc1[nH]c(=O)n(C(C)(C)C)c(=O)c1Cl,inactive
10,CCN(CC)c1ccccc1,inactive
11,Nc1c(Cl)c(Cl)nc(C(=O)O)c1Cl,inactive
12,Cc1cccc([N+](=O)[O-])c1,inactive
13,Cc1cc(-c2cc(C)c(N)c(C)c2)cc(C)c1N,inactive
14,O=C(NC(=O)c1c(F)cccc1F)Nc1cc(Cl)c(OC(F)(F)C(F)C(F)(F)F)cc1Cl (stereo not given),inactive
15,CC1C=[C-]C=C1.[C-]#[O+].[C-]#[O+].[C-]#[O+].[Mn],inactive
16,O=c1[nH]c(=O)[nH]c(=O)[nH]1,inactive
17,COC(=O)NC(=S)Nc1ccccc1NC(=S)NC(=O)OC,inactive
18,O=S(=O)(c1ccc(Cl)cc1)c1cc(Cl)c(Cl)cc1Cl,inactive
19,CC(C)=C[C@@H]1[C@@H](C(=O)OCc2coc(Cc3ccccc3)c2)C1(C)C,inactive
20,CN(N=O)c1ccccc1,inactive

row,Structure (SMILES),Potency
1,C=C(C)CCl,inactive
2,CCCN(CCC)N=O,inactive
3,CC(C)(C)OOC(C)(C)C,inactive
4,CC(=O)C=C(C)C,inactive
5,CCNc1nc(NC(C)C)nc(SC)n1,inactive
6,Oc1ccccc1Cl,inactive
7,COC(=O)NS(=O)(=O)c1ccc(N)cc1,inactive
8,[N-]=[N+]=[N-],inactive
9,O=c1[nH]c2ccccc2c(=O)o1,inactive
10,ClCc1cccnc1,inactive
11,Cc1ccc(N)cc1Cl,inactive and 56.4 µM (active)
12,O=[N+]([O-])c1ccc(Oc2ccc(Cl)cc2Cl)cc1,inactive
13,C=CCO,inactive
14,CCCN(CCC)c1c([N+](=O)[O-])cc(C(F)(F)F)cc1[N+](=O)[O-],inactive
15,CCNc1nc(NC(C)(C)C)nc(SC)n1,inactive
16,C#CCN(C)[C@H](C)Cc1ccccc1,inactive
17,Clc1cccc(Cl)c1Cl,inactive
18,O=NN1CCCC1,83.4 µM (active) and inactive
19,CCc1cccc(C)c1N(C(=O)CCl)C(C)COC (stereo not given),inactive
20,CCOP(OCC)OCC,inactive
